In the supplement of paper PMC3898565 one finds cell viability data, which are given here for 29 compounds.

The test system of this assay is U87. Kind of assay: cell viability relative to vehicle control; higher = less growth inhibition (less active). The following applies: 10 µM; 72 h.

Structures are written as SMILES. ± gives the uncertainty stated by the source.
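Also: viable cell number estimated from Alamar Blue fluorescence read at 560/90, part of a single-dose primary screen of an FDA-approved drug library.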

For orientation: cell viability means a read-out of living cells in per cent, often relative to untreated cells. Consider `CC[C@H](C)C(=O)O[C@H]1C[C@H](O)C=C2C=C[C@H](C)[C@H](CC[C@@H](O)C[C@@H](O)CC(=O)O)[C@H]21` [PRAVASTATIN Sodium], for which the cell viability came to 105.9 ± 0.46%.

For the compound `COc1ccc(-c2oc3c(CC=C(C)C)c(O[C@@H]4O[C@H](CO)[C@@H](O)[C@H](O)[C@H]4O)cc(O)c3c(=O)c2O[C@@H]2O[C@@H](C)[C@H](O)[C@@H](O)[C@H]2O)cc1`, the cell viability came to 105 ± 1.9%.

As for `Nc1ccc(O)c(C(=O)O)c1` [5-Amino-2-hydroxy-benzoic acid], the cell viability worked out at 102.5 ± 0.14%.

In the case of `Nc1ccn([C@@H]2O[C@H](CO)[C@@H](O)[C@@H]2O)c(=O)n1` [2(1H)-Pyrimidinone, 4-amino-1-D-arabinofuranosyl- [CAS]], the cell viability turned out to be 47.5 ± 2.9%.

Take `Cc1c2oc3c(C)ccc(C(=O)N[C@@H]4C(=O)N[C@H](C(C)C)C(=O)N5CCC[C@H]5C(=O)N(C)CC(=O)N(C)[C@@H](C(C)C)C(=O)O[C@@H]4C)c3nc-2c(C(=O)N[C@@H]2C(=O)N[C@H](C(C)C)C(=O)N3CCC[C@H]3C(=O)N(C)CC(=O)N(C)[C@@H](C(C)C)C(=O)O[C@@H]2C)c(N)c1=O`: the cell viability is 16.2 ± 2.6%.

`C/C=C1\[C@H]2C=C(C)C[C@]1(N)c1ccc(=O)[nH]c1C2`: the cell viability is 106.5 ± 0.73%.

In the case of `CN1CCC(=C2c3ccccc3CC(=O)c3sccc32)CC1`, the cell viability came to 109 ± 3.3%.

In the case of `CN(C)CCOC(c1ccccc1)c1ccccc1` [Diphenhydramine], the cell viability amounted to 103 ± 1.1%.

For `OCCN1CCN(CCCN2c3ccccc3Sc3ccc(C(F)(F)F)cc32)CC1` [Fluphenazine], the cell viability worked out at 104.3 ± 0.93%.

`C=C1/C(=C\C=C2/CCC[C@]3(C)[C@@H]([C@H](C)/C=C/[C@@H](O)C4CC4)CC[C@@H]23)C[C@@H](O)C[C@@H]1O`: the cell viability amounted to 100 ± 1.4%.

In the case of `CC(C)(C)NC(=O)[C@@H]1C[C@@H]2CCCC[C@@H]2CN1C[C@@H](O)[C@H](Cc1ccccc1)NC(=O)[C@H](CC(N)=O)NC(=O)c1ccc2ccccc2n1`, the cell viability turned out to be 96.4 ± 2.6%.

`CCCCC[C@H](O)/C=C/[C@H]1[C@H](O)CC(=O)[C@@H]1CCCCCCC(=O)O` [Prostaglandin E1]: the cell viability was 105.7 ± 0.69%.

Regarding `CC(=O)NC[C@H]1CN(c2ccc(N3CCOCC3)c(F)c2)C(=O)O1`, the cell viability is 103 ± 1.8%.

For `O=c1cnn([C@@H]2O[C@H](CO)[C@@H](O)[C@H]2O)c(=O)[nH]1`, the cell viability stood at 94.8 ± 1.9%.

On to `Cc1cn([C@H]2C=C[C@@H](CO)O2)c(=O)[nH]c1=O`, for which the cell viability stood at 105 ± 3%.

As to `CN1CCN(c2nc3cc(C(F)(F)F)ccc3n3cccc23)CC1`, the cell viability is 111 ± 2%.

`CCC(C)n1ncn(-c2ccc(N3CCN(c4ccc(OCC5COC(Cn6cncn6)(c6ccc(Cl)cc6Cl)O5)cc4)CC3)cc2)c1=O` (centres undefined): the cell viability was 21.4 ± 2.1%.

Turning to `C[C@]12CCC(=O)C=C1CC[C@@H]1[C@@H]2C(=O)C[C@@]2(C)[C@H]1CC[C@]2(O)C(=O)CO`, the cell viability is 102 ± 2.8%.

As for `CN1C2CCCC1CC(NC(=O)c1nn(C)c3ccccc13)C2` (centres undefined), the cell viability is 108 ± 0.83%.

As to `COc1cc2c(cc1OC)C(=O)C(CC1CCN(Cc3ccccc3)CC1)C2` (centres undefined) [Donepezil], the cell viability is 99.1 ± 1.4%.

In the case of `O=c1c(O[C@@H]2O[C@H](CO)[C@@H](O)[C@H](O)[C@H]2O)c(-c2ccc(O)c(O)c2)oc2cc(O)cc(O)c12` [Isoquercitrin], the cell viability came out at 104 ± 1.7%.

On to `O=c1c(O[C@@H]2O[C@H](CO)[C@H](O)[C@H](O)[C@H]2O)c(-c2ccc(O)c(O)c2)oc2cc(O)cc(O)c12`, for which the cell viability is 106 ± 1.8%.

For the compound `Cc1onc(-c2ccccc2)c1-c1ccc(S(N)(=O)=O)cc1`, the cell viability stood at 106.8 ± 0.6%.

As to `NC[C@H]1CC[C@H](C(=O)Oc2ccc(CCC(=O)O)cc2)CC1`, the cell viability is 104.6 ± 0.48%.

For the compound `CC1CNc2c(cccc2S(=O)(=O)N[C@@H](CCCNC(=N)N)C(=O)N2CC[C@@H](C)C[C@@H]2C(=O)O)C1` (some centres undefined), the cell viability was 105 ± 2.8%.

On to `CC(C)NCC(O)COc1ccc(CCOCC2CC2)cc1` (centres undefined) [Betaxolol], for which the cell viability worked out at 100.4 ± 0.2%.

As to `CCCCCCNC(=O)n1cc(F)c(=O)[nH]c1=O`, the cell viability was 55.1 ± 2.6%.

On to `C[C@H]1COc2c(N3CCN(C)CC3)c(F)cc3c(=O)c(C(=O)O)cn1c23`, for which the cell viability stood at 102.8 ± 0.96%.

Consider `C[C@@H]1O[C@@H](OC[C@H]2O[C@@H](Oc3c(-c4ccc(O)c(O)c4)oc4cc(O)cc(O)c4c3=O)[C@H](O)[C@@H](O)[C@@H]2O)[C@H](O)[C@H](O)[C@H]1O`, for which the cell viability amounted to 91.89 ± 0.76%.
